Reference: PubChem BioAssay (NCI)
About 83,000 compounds went through this panel and 20% of them were active in at least one assay; those are over-represented in the sample as a whole.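 Single-dose data. Exposure time 48 hours. Values below 10 considered active.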 A number with no mark means an inactive call. Active and inactive are the calls of the source.

Tests used:
Assay in all cases: NCI-60 one-dose screen, 48 h (100 = growth as untreated, 0 = no growth, -100 = all killed)
NCI-H23 lung = details: 10 µM unless noted
NCI-H226 lung = details: 10 µM unless noted
NCI-H322M lung = details: 10 µM unless noted
HOP-62 NSCLC = details: 10 µM unless noted
NCI-H460 lung = details: 10 µM unless noted
HOP-92 NSCLC = details: 10 µM unless noted
NCI-H522 lung = details: 10 µM unless noted
A549/ATCC NSCLC = details: 10 µM unless noted
786-0 renal = details: 10 µM unless noted
COLO 205 colon = details: 10 µM unless noted
DU-145 prostate = details: 10 µM unless noted
K-562 leukemia = details: 10 µM unless noted
MALME-3M melanoma = details: 10 µM unless noted
MDA-MB-231 breast = details: 10 µM unless noted
RXF 393 renal = details: 10 µM unless noted
SF-268 CNS = details: 10 µM unless noted
SF-295 CNS = details: 10 µM unless noted
SF-539 CNS = details: 10 µM unless noted
UACC-257 melanoma = details: 10 µM
M14 melanoma = details: 10 µM unless noted

| SMILES | growth (NCI-H23 lung) | growth (NCI-H226 lung) | growth (NCI-H322M lung) | growth (HOP-62 NSCLC) | growth (NCI-H460 lung) | growth (HOP-92 NSCLC) | growth (NCI-H522 lung) | growth (A549/ATCC NSCLC) | growth (786-0 renal) | growth (COLO 205 colon) | growth (DU-145 prostate) | growth (K-562 leukemia) | growth (MALME-3M melanoma) | growth (MDA-MB-231 breast) | growth (RXF 393 renal) | growth (SF-268 CNS) | growth (SF-295 CNS) | growth (SF-539 CNS) | growth (UACC-257 melanoma) | growth (M14 melanoma) |
| --- | --- | --- | --- | --- | --- | --- | --- | --- | --- | --- | --- | --- | --- | --- | --- | --- | --- | --- | --- | --- |
| COc1cc(/C=N/n2cnc3oc(-c4ccccc4)cc3c2=N)cc(CN2CCOCC2)c1O | 73% | 62.4% | 97.5% | 74.2% | 89.8% | 63.3% | 61.1% | 80.1% | 45.6% | 82.4% | 89.3% | 5.46% (active) | 66.4% | 51.4% | -18.4% (active) | 72.4% | 68.1% | 60.9% | 110% | 73% |
| C#CCOc1ccc(C(Nc2ccc(Cl)cc2)c2nnnn2C2CCCCC2)cc1 (stereo not given) | 91.7% | 88.4% | 93.6% | 83.4% | 83.1% | 81.8% | 81% | 78.8% | 92.5% | 97.9% | 93.8% | 82.2% | 98.8% | 76.9% | 87% | 80.2% | 74.5% | 98.6% | 86.2% | 99.4% |
| O=C(CN1C(=O)S/C(=C\c2ccccc2)C1=O)Nc1ccc(C(=O)/C=C/c2cc3ccccc3nc2Cl)cc1 | 59.3% | 92.2% | 92.2% | 87.6% | 88.3% | 87.9% | 73.3% | 88.6% | 94.8% | 103% | 91.4% | 51.2% | 91.1% | 90.2% | 109% | 81.8% | 81% | 90.8% | 71.3% | 78.8% |
| Oc1ccc(CSc2nnc(-c3ccc(Oc4ccccc4)cc3)n2-c2ccccc2)c2cccnc12 | 21.3% | 18.9% | 18.3% | 15% | 0.254% (active) | 10.5% | 15% | 11.8% | 21.6% | 27.7% | 26.5% | 15.3% | 11.9% | 35.8% | 21.5% | 22.3% | 0.102% (active) | 2.32% (active) | 0.403% (active) | -4.33% (active) |
| Oc1ccccc1-c1nnc(SCc2ccc(O)c3ncccc23)o1 | 23.5% | 67.5% | 64.2% | 31.1% | 5.53% (active) | -8.17% (active) | 20.7% | 27.5% | 32.2% | 113% | 29.6% | 19.8% | 30.3% | 60.6% | 29.4% | 34.1% | 15.3% | 37% | 25.2% | 27.4% |
| COc1ccc(-c2nc3cc(Cl)c(Cl)cc3n2CC(=O)N=Nc2c(O)[nH]c3ccccc23)cc1 | 31.4% | -8.79% (active) | 70.3% | 45.3% | 30.3% | 24.1% | 87.9% | 27.8% | 100% | 55% | -11.4% (active) | 28.7% | 35.9% | 54.2% | -21.8% (active) | 64.4% | 79.4% | 13.7% | 95.7% | 50.5% |
| CC(c1ccccc1)N1C(=O)/C(=C/c2csc(C#N)n2)SC1=S (stereo not given) | 101% | 97% | 99.8% | 103% | 106% | 85.5% | 75.4% | 95.8% | 91% | 91.8% | 87.7% | 40.8% | 82.4% | 90.1% | 90.1% | 101% | 103% | 93.4% | 81.7% | 78.4% |
| Oc1ccccc1/C=N/Nc1nc(N/N=C/c2ccccc2O)nc(N2CCOCC2)n1 | 41.5% | 23.3% | 44.5% | 25.7% | 32.5% | -12.8% (active) | 60.9% | 13% | 30.3% | 48% | 35.5% | 25.4% | 52.6% | 36.3% | -0.648% (active) | 72.3% | 19.6% | 51.8% | 53.3% | 37.6% |
| Cc1ccccc1NC1CC(=O)N(c2ccc(Cl)cc2Cl)C1=O (stereo not given) | 102% | 108% | 99% | 103% | 104% | 78% | 95.7% | 99.8% | 94.2% | 120% | 103% | 107% | 98.9% | 104% | 112% | 99.4% | 102% | 93.1% | 98.5% | 102% |
| COc1cc([C@H]2OC[C@H]3[C@@H]2CO[C@@H]3c2ccc(O)c(OC)c2)ccc1O | 86.3% | 86% | 91.7% | 81.2% | 90.3% | 91.8% | 75.8% | 95.1% | 101% | 86.9% | 94.8% | 99.4% | 106% | 65.2% | 76.2% | 91.1% | 108% | 91.1% | 113% | 102% |
| COc1ccc2c(ccn2C(=O)N2c3ccccc3Sc3ccccc32)c1 | 40.3% | 51.6% | 52.6% | 35.3% | 14.2% | 25.4% | -26.8% (active) | 43.8% | 50.1% | -33.3% (active) | 28.2% | 18.7% | 51.3% | 64.5% | 12% | 63% | 16.5% | 11.6% | 70.3% | 21.8% |
| O=C(Nc1cccc(Cl)c1)Nc1nc2ccc(-c3cccc4ccccc34)cc2s1 | 24.6% | 57.5% | 71.1% | 61% | 34.1% | -2.69% (active) | 25.8% | 36.9% | 82.5% | 49.7% | 42.7% | 17.9% | 42.8% | 75.2% | 84.4% | 66.7% | 63.4% | 87% | 50.6% | 68.7% |
| Oc1ccc(-c2nnc(SCc3ccc(O)c4ncccc34)n2-c2ccccc2)cc1 | 19.3% | 15.4% | 19.2% | 19.3% | 3.78% (active) | 4.59% (active) | -4.72% (active) | 6.81% (active) | 19.1% | 28.2% | 24.6% | 10.8% | 3.9% (active) | 30.1% | -7.54% (active) | 10.2% | 5.53% (active) | -6.02% (active) | -4.16% (active) | -28% (active) |
| O=C(CSc1ccc(-c2nc3ccccc3[nH]2)cn1)N1CCN(c2ccccc2F)CC1 | 67.3% | 59.6% | 101% | 89.8% | 88.5% | 71.9% | 52.4% | 81.2% | 95.4% | 79.7% | 90.7% | 41.9% | 90.8% | 100% | 90.7% | 87.7% | 61.4% | 92.1% | 56.2% | 59.8% |
| Clc1ccc(-c2csc(Nc3cccc(Nc4csc(-c5ccc(Cl)cc5)n4)c3)n2)cc1 | 72.3% | 74.6% | 68.9% | 85.3% | 79.1% | 75.9% | 45.6% | 88.5% | 104% | 94.2% | 86.2% | 67.1% | 98% | 64.2% | 94.4% | 79.3% | 90% | 82.8% | 102% | 74.7% |
